Results as given in PubChem BioAssay (NCI).
Compounds without any hit were thinned out: in the full panel of roughly 79,000, 15% have a hit. Calls of active or inactive are those of the source. Cut-off read from the data, not from the text of the source: active = growth inhibition above about 70%; inactive = the rest.

assay: NCI Yeast Anticancer Drug Screen. Data for the rad50 strain (AID 155);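 note: 0% = growth of vehicle-only cultures of the same strain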; conditions: S. cerevisiae rad50 strain growth inhibition; at 50.0 µM; hits give high values
Summary of the method: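 Vehicle-treated cultures provide the reference for the growth inhibition reported for compound-exposed, repair-deficient yeast.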

SMILES | growth inhibition
O=C(c1ccccc1)C1(c2ccccc2)CCCCC1 | 19.6% (inactive)
CCN(CC)CCC(=O)c1ccc(OC)cc1 | 7.95% (inactive)
COc1cccc(Nc2nc(NS(=O)(=O)c3cc(C)c(Cl)cc3S)n[nH]2)c1 | -7.6% (inactive)
Cc1ccc(N=Nc2c(O)n(C)c(=O)n(C)c2=O)cc1C | -8.3% (inactive)
Cn1c(=O)c2[nH]c(SCC(=O)O)nc2n(C)c1=O | 7.45% (inactive)
Cc1cc2c(=O)cc(-c3ccc(C(F)(F)F)cc3)oc2c(C(=O)O)c1C | -34.6% (inactive)
Cc1cnc2cccc(C)c2c1Cl | -29.5% (inactive)
CO/N=C1/c2sccc2[C@H](NC(=O)C(Cc2ccccc2)NC(=O)OC(C)(C)C)[C@@H]1O (stereo not given in full) | -18.2% (inactive)
C(=Nc1ccc2ccccc2c1)c1cccs1 | 1.6% (inactive)
O=C(Nc1ccc2ccccc2c1)C(F)(F)F | -14.7% (inactive)
CCCCCCCC(=O)NN(Cn1c(=S)sc2ccccc21)Cn1c(=S)sc2ccccc21 | 32% (inactive)
Cc1cc(=O)oc2c(CNC(Cc3ccccc3)C(=O)O)c(O)ccc12 (stereo not given) | -39.4% (inactive)
O=C(N/N=C/c1ccc(Cl)cc1)c1ccccc1NC(=O)C1CC1 | -3.85% (inactive)
CN(C)C1CS(=O)(=O)OC2=C1COCC2 (stereo not given) | -16.4% (inactive)
COc1cc2cccc(NC(=O)c3cc(OC)c(OC)c(OC)c3Br)c2cc1OC | 31.4% (inactive)
CCOCCOCCOC(=O)CC(C)=O | 3.45% (inactive)
CC(CO)CCC(=O)C(C)C1CC2(C)CCC3C(CCC4CC(O)CCC43C)C2C12SCCS2 (stereo not given) | 0.6% (inactive)
C(=Nc1ccc(N2CCOCC2)cc1)c1ccc2c(c1)OCO2 | -15.4% (inactive)
Cc1ccc(S(=O)(=O)NCNS(=O)(=O)c2ccc(C)cc2)cc1 | -37.5% (inactive)
COc1cc(/C=C/C(=O)N[C@@H]2C(=O)N3[C@@H]2SC(C)(C)[C@@H]3C(=O)O)cc(OC)c1OC | -5.6% (inactive)

SMILES | growth inhibition
O=P(O)(O)c1ccc(Cl)cc1 | -1.8% (inactive)
CC1(C)CC2(C)OC3(C)CC(C)(C)OC3(C)OC2(C)O1 (stereo not given) | 0.05% (inactive)
NC(=S)NNCC(=O)CC(O)(C(F)(F)F)C(F)(F)Cl (stereo not given) | -21.2% (inactive)
Oc1c(O)c(Cc2ccccc2)c(Cc2ccccc2)c(Cc2ccccc2)c1Cc1ccccc1 | 40.7% (inactive)
COC(=O)c1cc(C)c(C(=O)O)c(C)c1 | 13% (inactive)
CC(C)(C)OC(=O)CC1(C)NC(C(=O)O)C(C)(C)S1 (stereo not given) | 13.3% (inactive)
O=C(c1ccc([N+](=O)[O-])cc1)c1cc2ccccc2oc1=O | -12.1% (inactive)
CCCCCCCSCC1OC(n2cnc3c(N)ncnc32)C(O)C1O (stereo not given) | 3.35% (inactive)
CC1N(N2C(=O)CS(=O)(=O)C2C)C(=O)CS1(=O)=O (stereo not given) | 11.2% (inactive)
CN(CCN(C)C(=O)CCn1cc(F)c(=O)[nH]c1=O)C(=O)CCn1cc(F)c(=O)[nH]c1=O | 26.1% (inactive)
COc1cc2c(c3c1CCC(C)(C)O3)Cc1c(cc(OC)c(OC)c1CCC(C)(C)O)O2 | 41.8% (inactive)
NCC(=O)NCCC(=O)O | 3.15% (inactive)
CC(=O)OCC1COC(C)(c2ccccc2)O1 (stereo not given) | 4.65% (inactive)
CC/C(=C\c1ccc(OC)cc1)c1ccc(OC)cc1 | -16.1% (inactive)
CC(=O)OC(C)=O | -20.2% (inactive)
NC(=O)N1CCCCC1 | 7.2% (inactive)
C=C1C(=O)OC2(C)CCC1CC1OC1(C)CC/C=C(\C)CCC2OC(C)=O (stereo not given) | -3.95% (inactive)
CCc1nc(N)nc(C(=O)NCCNC(=O)c2nc(N)nc(CC)c2C)c1C | -38.1% (inactive)
COC(=O)C(=O)C(C(=O)c1cccc2ccccc12)c1nc2n(c1O)C(=N)N=N2 (stereo not given) | 18.4% (inactive)
O=[N+]([O-])c1ccc(-c2ccc(-c3ccccc3)cc2)cc1 | -1.8% (inactive)
